Bioassay records as filed in PubChem BioAssay.
Only some compounds are listed: those with a hit (about 9.6% of all), similar ones and a draw of the others.
Insulin prom inh: inhibitors of insulin promoter-driven GFP, primary screen, imaging, TRM-6 cells (human fetal islet line), eGFP reporter, cell count | AID 1273, 2008 | reporter expression induced with tamoxifen | inhibition, % at 2 µM | actives 0.9% (n = 130,000);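 active means inhibition above the mean plus 3 SD, with well images judged a real hit on visual review, cut at about 60% in these data, passing the limit was not always enough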
Ins promoter up: insulin promoter activators in MIN6 cells, imaging, high-content screening, mouse beta cells; MIN6 insulin promoter-GFP reporter; stronger effect = higher value; z-score at 5 µM; AID 1625, 2009; actives 0.3% (n = 190,000);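 active means z-score above 3 at 5 µM with at least 500 cells counted in the well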
Lmaj promast: Leishmania major promastigote growth inhibition, primary screen | actives 9% (n = 200,000) | AID 1063, 2008 | inhibition, % at 10 µM | Leishmania major promastigotes, resazurin fluorescence viability; in the data active means inhibition above about 50%;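 further: promastigotes grown with compound for 44 hours at 28 °C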
Autophagy mod: autophagy modulators in MEF cells, primary screen, imaging, high-content, MEF GFP-LC3; MEF GFP-LC3 puncta imaging; test concentration mostly 10 µM; calls only at 10 µM (by protocol); actives 0.98% (n = 190,000); AID 463193, 2010;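 active means percentage of spot-positive cells more than 3 SD above its plate mean, without a fluorescence outlier flag or 80% toxicity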;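 further: spot-positive cell cutoff set from DMSO-treated cells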
HCT116 bCat-KO: primary screen for growth suppressors in beta-catenin knockout HCT116 cells (colon tumor, human) | viability, % at 10 µM | actives 1.5% (n = 140,000) | HCT116 beta-catenin knockout viability, CellTiter-Glo, 60 h; stronger effect = lower value;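 active means viability at or under a set limit, the compound median less 4 SD, cut at about 6% in these data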;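 further: 0% = Hyamine 1622 control at 20 µM and 100% = untreated cell control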
PTEN del growth: growth suppression of PTEN-null HCT116, primary screen, cell-based, CellTiter-Glo; HCT116 PTEN-null viability, 60 h; stronger effect = lower value; viability, % at 10 µM; actives 1.2% (n = 140,000); AID 827, 2007;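 active means viability at or below a set limit, 4 SD under the median of all tested compounds, cut at about 3.7% in these data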;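 further: PTEN knockout HCT116 line with beta catenin targeted HCT116 as companion control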
* hit, by the source's call; i = inactive; nt = no result given; + = active, no number.

SMILES	Insulin prom inh	Ins promoter up	Lmaj promast	Autophagy mod	HCT116 bCat-KO	PTEN del growth
O=C(O)c1cc(S(=O)(=O)N2CCN(c3ccccn3)CC2)ccc1Cl	10	-0.17	-4	i	nt	nt
COC(=O)c1cc(NC2c3ncccc3C(=O)N2Cc2ccccc2)cc(C(=O)OC)c1 (centres undefined)	21	0.68	53*	i	94	99
Cc1c(CN2CCCC(CO)(Cc3cccc(Cl)c3)C2)cnn1C (centres undefined)	nt	0.49	61*	i	nt	nt
OC(COCc1ccccc1)CN1CCN(c2ccccc2)CC1 (centres undefined)	nt	0.4	90*	i	98	97
COC(=O)Cc1cccc2c(=O)c3ccccc3oc12	nt	-0.06	nt	nt	nt	nt
CCCCOc1ccc(C(O)(CC)CCN2CCOCC2)cc1 (centres undefined)	29	nt	83*	i	87	90
O=C(CN1CCC(NC(=O)c2ccccc2F)CC1)Nc1ccc2c(c1)OCCO2	nt	-0.09	-4	i	nt	nt
Cc1ccc(NC(=O)CN2c3cccc4cccc(c34)S2(=O)=O)cc1S(=O)(=O)N1CCOCC1	9	nt	96*	i	75	75
Cc1ccc(CNCCC2=CCCCC2)cc1	-37	-0.57	70*	i	83	84
COc1cc(C)c(S(=O)(=O)N2CCOCC2)cc1C(C)C	14	nt	1	i	100	89
CCOC(=O)c1cc2c(=O)n3cccc(C)c3nc2n(Cc2ccco2)c1=NC(=O)c1cccnc1	-108	-0.05	86*	i	76	97
O=C(c1ccc(S(=O)(=O)N2CCCCC2)cc1)N(c1ccccn1)C1CCCCC1	nt	-0.03	nt	nt	nt	nt
O=[N+]([O-])c1cc(S(=O)(=O)Nc2ccccc2)ccc1N1CCN(c2ccccc2)CC1	nt	0.43	88*	i	33	36
O=C(Nc1nc(-c2ccccc2)cs1)c1ccccc1NS(=O)(=O)c1ccc(F)cc1	31	-3.6	5	i	4.4*	5
COC(=O)N1CC=CC1(C)C(=O)NCc1cc(F)cc(C(F)(F)F)c1 (centres undefined)	14	0.78	-1	i	77	70
CC(C)NCC(O)COc1ccc(Br)cc1 (centres undefined)	nt	-0.64	3	i	nt	nt
Cc1ccc(-c2nc3cccnc3s2)cc1NC(=O)C1c2ccccc2Oc2ccccc21	-10	0.37	-4	i	53	49
COc1ccccc1C(=O)Nc1ccc(Cc2ccncc2)cc1	27	nt	9	i	82	86
Cc1cc(N2CCN(C3CCCCC3)CC2)nc2cccc(O)c12	nt	0.1	85*	i	78	87
Cc1[nH]c2c(C)cccc2c1CCNS(=O)(=O)c1cccc([N+](=O)[O-])c1	nt	nt	28	+	86	75
Cc1cc(C)c2c(N)c(C(=O)NCC3CCCCC3)sc2n1	-28	nt	77*	i	93	96
C(=C\c1ccccc1)/C=N/N1CCN(Cc2ccccc2)CC1	-17	-0.14	0	i	nt	nt
CCc1ccccc1NC(=O)c1ccccc1Sc1ccc([N+](=O)[O-])cc1Cl	-11	0.11	97*	i	62	52
CC(=O)c1ccc(Sc2nnnn2-c2ccccc2)c([N+](=O)[O-])c1	34	0.91	100*	i	5.7*	6
CCOC(=O)c1c(C)[nH]c(C(=O)COC(=O)c2ccccc2NC(=O)c2ccco2)c1C	nt	-0.19	-1	i	73	74
SMILES	Insulin prom inh	Ins promoter up	Lmaj promast	Autophagy mod	HCT116 bCat-KO	PTEN del growth
CC1(C)NC(=O)N(CC(O)CN(Cc2ccccc2)Cc2ccccc2)C1=O (centres undefined)	21	-0.22	-2	i	90	95
O=[N+]([O-])c1ccc(COn2nnc3ccccc32)cc1	nt	-0.32	1	i	nt	nt
O=C(CN1CCCCCCC1)N/N=C/c1ccc(F)c(F)c1	13	0.34	97*	i	104	104
COc1ccccc1NS(=O)(=O)c1cccc(C(=O)N/N=C(\C)c2ccc(-n3ccnc3)cc2)c1	nt	0.65	100*	i	61	58
O=C1CCCc2oc3c(cc(NS(=O)(=O)c4ccc5c6c(cccc46)C(=O)N5)c4ccccc43)c21	nt	-0.51	nt	nt	nt	nt
O=C(NCCC1=CCCCC1)c1coc(=O)c(Br)c1	2	0.29	-4	i	1.1*	1.0*
COc1ccccc1NC(=O)CSc1c2c(nc3ccccc13)CCC2	48	nt	36	i	76	73
COc1ccc(-c2cc(C(F)F)n3ncc(C(=O)Nc4ccc(C(=O)N5CCOCC5)cc4)c3n2)cc1	nt	-0.87	-3	+	nt	nt
O=Nc1c(O)[nH]c2ccc(F)cc12	nt	-0.71	-4	i	nt	nt
C/C(=N\NC(=O)CN(c1ccccc1Br)S(C)(=O)=O)c1ccc2c(c1)OCCO2	18	-0.36	51*	i	94	109
COc1cccc(CNCCO)c1OCc1ccccc1Cl	nt	-0.58	16	i	84	101
CC/C(=N\NC(=S)NC(C)C)c1ccc(OC)c(OC)c1	0	-2.2	-1	i	nt	nt
C=CCN1C(=O)C2(NNc3ccccc3O2)c2ccccc21 (centres undefined)	-103	0.54	21	+	77	75
Cc1cccc(-c2cc3nc4c(c(NCc5ccco5)n3n2)CCCC4)c1	nt	-1.6	67*	i	69	64
COc1ccc(-n2c(N3CCN(C)CC3)nc3sc4c(c3c2=O)CCCCC4)cc1	nt	nt	100*	+	39	54
CCOC(=O)c1c(C)[nH]c(C(=O)COC(=O)CN2C(=O)C3CCCCC3C2=O)c1C (centres undefined)	14	-0.32	-3	i	95	86
COC(=O)c1cc(C(=O)c2cc(Cl)ccc2O)coc1=N	0	0.16	-5	i	nt	nt
Cc1ccc(OCC(O)CN2CCN(c3ccccc3)CC2)cc1 (centres undefined)	nt	-0.77	22	i	101	104
COc1cccc(C(=O)n2c(SC)nc3cc4c(cc32)OCCO4)c1	nt	-0.07	-1	i	76	86
O=C(Nc1cc(S(=O)(=O)N2CCCCC2)ccc1N1CCOCC1)c1cc(=O)[nH]c2ccccc12	nt	0.29	nt	nt	nt	nt
Cn1cc(CN2CCC(CO)(CCCc3ccccc3)CC2)c(-c2ccccc2)n1	nt	0.82	nt	nt	nt	nt
COc1cc(CN2CCC(C(=O)N3CCN(c4ccccc4F)CC3)CC2)cc(OC)c1OC	4	-0.47	83*	i	90	105
O=C(O)c1cc2c(ccc3ccccc32)oc1=O	-193	0.17	6	i	109	110
Cc1nnc2n(Cc3ccccc3)c(=O)c3c4c(sc3n12)CN(Cc1ccccc1)CC4	nt	-0.41	nt	nt	nt	nt
